Experimental data reported in the supplement of paper PMC7393113.
± gives the standard deviation of the averaged measurements.

Test system: iBMDM (immortalised mouse bone-marrow-derived macrophages), LPS-stimulated
Assay: mitochondrial superoxide (MitoSOX fluorescence) fold increase over unstimulated control; higher = more LPS-induced mitochondrial ROS (less inhibition)
Details: inhibitor concentration: 500 nM, LPS: 100 ng/ml
Outline: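 Mitochondrial superoxide values are mean fold induction compared with untreated macrophages. Triplicate wells of immortalised mouse bone-marrow-derived macrophages in phenol-red-free 1% FCS/DMEM received kinase inhibitors (500 nM) for 30 min, then 1 μM MitoSox for 10 min, then LPS (100 ng/ml). Fluorescence (510/580 nm) was taken every 60 min for 4 h.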

Structure (SMILES): Nc1ncnc2c1c(-c1cccc(OCc3ccccc3)c1)cn2C1CC(CN2CCCC2)C1 (configuration not stated)
- mitochondrial superoxide (time after LPS: 1 h): 1.44 ± 0.15
- mitochondrial superoxide (time after LPS: 2 h): 1.55 ± 0.18
- mitochondrial superoxide (time after LPS: 4 h): 1.62 ± 0.21

Structure (SMILES): C[C@@H](Oc1cc(-n2cnc3ccc(CN4CCN(C)CC4)cc32)sc1C(N)=O)c1ccccc1C(F)(F)F
- mitochondrial superoxide (time after LPS: 1 h): 1.12 ± 0.059
- mitochondrial superoxide (time after LPS: 2 h): 1.22 ± 0.025
- mitochondrial superoxide (time after LPS: 4 h): 1.35 ± 0.048

Structure (SMILES): O=c1c(O)c(-c2ccc(O)c(O)c2)oc2cc(O)cc(O)c12 [Quercetin]
- mitochondrial superoxide (time after LPS: 1 h): 1.31 ± 0.046
- mitochondrial superoxide (time after LPS: 2 h): 1.35 ± 0.071
- mitochondrial superoxide (time after LPS: 4 h): 1.43 ± 0.063

Structure (SMILES): O=C1c2ccc(Nc3ccc(F)cc3F)cc2CCc2ccc(OC[C@H](O)CO)cc21 [Skepinone-L]
- mitochondrial superoxide (time after LPS: 1 h): 1.43 ± 0.05
- mitochondrial superoxide (time after LPS: 2 h): 1.41 ± 0.05
- mitochondrial superoxide (time after LPS: 4 h): 1.62 ± 0.049

Structure (SMILES): Clc1ccc(C2(c3ccc(-c4cn[nH]c4)cc3)CCNCC2)cc1
- mitochondrial superoxide (time after LPS: 1 h): 1.16 ± 0.065
- mitochondrial superoxide (time after LPS: 2 h): 1.21 ± 0.061
- mitochondrial superoxide (time after LPS: 4 h): 1.25 ± 0.042

Structure (SMILES): O=C1NC(=O)/C(=C/c2cccc(C(F)(F)F)c2)S1
- mitochondrial superoxide (time after LPS: 1 h): 1.27 ± 0.052
- mitochondrial superoxide (time after LPS: 2 h): 1.35 ± 0.074
- mitochondrial superoxide (time after LPS: 4 h): 1.53 ± 0.05

Structure (SMILES): CCc1cccc(CC)c1NC(=O)N1Cc2[nH]nc(NC(=O)c3ccc(N4CCN(C)CC4)cc3)c2C1
- mitochondrial superoxide (time after LPS: 1 h): 1.09 ± 0.027
- mitochondrial superoxide (time after LPS: 2 h): 1.24 ± 0.015
- mitochondrial superoxide (time after LPS: 4 h): 1.34 ± 0.099

Structure (SMILES): c1cncc(CN2CCC(n3ncc4c(N5CCOCC5)nc(-c5ccc6[nH]ccc6c5)nc43)CC2)c1
- mitochondrial superoxide (time after LPS: 1 h): 1.34 ± 0.059
- mitochondrial superoxide (time after LPS: 2 h): 1.48 ± 0.077
- mitochondrial superoxide (time after LPS: 4 h): 1.66 ± 0.063

Structure (SMILES): COC(=O)c1ccc2c(C(=Nc3ccc(N(C)C(=O)CN4CCN(C)CC4)cc3)c3ccccc3)c(O)[nH]c2c1 [Nintedanib (BIBF 1120)]
- mitochondrial superoxide (time after LPS: 1 h): 1.43 ± 0.015
- mitochondrial superoxide (time after LPS: 2 h): 1.5 ± 0.056
- mitochondrial superoxide (time after LPS: 4 h): 1.72 ± 0.037

Structure (SMILES): Cc1ccc(F)c(NC(=O)Nc2ccc(-c3cccc4[nH]nc(N)c34)cc2)c1 [Linifanib (ABT-869)]
- mitochondrial superoxide (time after LPS: 1 h): 1.66 ± 0.077
- mitochondrial superoxide (time after LPS: 2 h): 1.72 ± 0.074
- mitochondrial superoxide (time after LPS: 4 h): 1.83 ± 0.067

Structure (SMILES): CC1(C)CNc2cc(NC(=O)c3cccnc3NCc3ccncc3)ccc21 [Motesanib Diphosphate (AMG-706)]
- mitochondrial superoxide (time after LPS: 1 h): 1.55 ± 0.066
- mitochondrial superoxide (time after LPS: 2 h): 1.63 ± 0.12
- mitochondrial superoxide (time after LPS: 4 h): 1.71 ± 0.053

Structure (SMILES): CC(=O)Nc1cccc(-n2c(=O)n(C3CC3)c(=O)c3c(Nc4ccc(I)cc4F)n(C)c(=O)c(C)c32)c1
- mitochondrial superoxide (time after LPS: 1 h): 1.34 ± 0.11
- mitochondrial superoxide (time after LPS: 2 h): 1.44 ± 0.066
- mitochondrial superoxide (time after LPS: 4 h): 1.62 ± 0.083

Structure (SMILES): CNC(=O)Nc1ccc(-c2nc(N3CC4CCC(C3)O4)c3cnn(C4CCC5(CC4)OCCO5)c3n2)cc1
- mitochondrial superoxide (time after LPS: 1 h): 1.26 ± 0.075
- mitochondrial superoxide (time after LPS: 2 h): 1.45 ± 0.028
- mitochondrial superoxide (time after LPS: 4 h): 1.58 ± 0.024

Structure (SMILES): COc1ccc(-c2ccc3c(N4CCOCC4)nc(N4C[C@@H](C)O[C@@H](C)C4)nc3n2)cc1CO
- mitochondrial superoxide (time after LPS: 1 h): 1.29 ± 0.041
- mitochondrial superoxide (time after LPS: 2 h): 1.24 ± 0.037
- mitochondrial superoxide (time after LPS: 4 h): 1.32 ± 0.068

Structure (SMILES): COc1cc2ncnc(Nc3cccc(Cl)c3)c2cc1OC [AG-1478 (Tyrphostin AG-1478)]
- mitochondrial superoxide (time after LPS: 1 h): 1.11 ± 0.082
- mitochondrial superoxide (time after LPS: 2 h): 1.54 ± 0.039
- mitochondrial superoxide (time after LPS: 4 h): 1.65 ± 0.057

Structure (SMILES): CO[C@H]1C[C@@H]2CC[C@@H](C)[C@@](O)(O2)C(=O)C(=O)N2CCCC[C@H]2C(=O)O[C@H]([C@H](C)C[C@@H]2CC[C@@H](O)[C@H](OC)C2)CC(=O)[C@H](C)/C=C(\C)[C@@H](O)[C@@H](OC)C(=O)[C@H](C)C[C@H](C)/C=C/C=C/C=C/1C [Rapamycin (Sirolimus)]
- mitochondrial superoxide (time after LPS: 1 h): 1.7 ± 0.07
- mitochondrial superoxide (time after LPS: 2 h): 1.7 ± 0.094
- mitochondrial superoxide (time after LPS: 4 h): 1.7 ± 0.033

Structure (SMILES): Cc1ccc(C(=O)Nc2ccc(CN3CCN(C)CC3)c(C(F)(F)F)c2)cc1C#Cc1cnc2cccnn12
- mitochondrial superoxide (time after LPS: 1 h): 1.08 ± 0.068
- mitochondrial superoxide (time after LPS: 2 h): 1.13 ± 0.014
- mitochondrial superoxide (time after LPS: 4 h): 1.23 ± 0.048

Structure (SMILES): C=CC(=O)Nc1cccc(Nc2nc(Nc3ccc(Oc4ccnc(C(=O)NC)c4)cc3)ncc2F)c1
- mitochondrial superoxide (time after LPS: 1 h): 1.4 ± 0.018
- mitochondrial superoxide (time after LPS: 2 h): 1.49 ± 0.031
- mitochondrial superoxide (time after LPS: 4 h): 1.6 ± 0.023

Structure (SMILES): Cc1c(NC(=O)OC[C@@H]2COCCN2)cn2ncnc(Nc3ccc4c(cnn4Cc4cccc(F)c4)c3)c12
- mitochondrial superoxide (time after LPS: 1 h): 1.57 ± 0.034
- mitochondrial superoxide (time after LPS: 2 h): 1.74 ± 0.077
- mitochondrial superoxide (time after LPS: 4 h): 1.9 ± 0.045

Structure (SMILES): O=C1NCCc2[nH]c(-c3ccncc3)cc21
- mitochondrial superoxide (time after LPS: 1 h): 1.31 ± 0.054
- mitochondrial superoxide (time after LPS: 2 h): 1.41 ± 0.039
- mitochondrial superoxide (time after LPS: 4 h): 1.63 ± 0.06

Structure (SMILES): O=C(c1ccc(/C=C/c2n[nH]c3ccccc23)cc1)N1CCNCC1
- mitochondrial superoxide (time after LPS: 1 h): 1.09 ± 0.063
- mitochondrial superoxide (time after LPS: 2 h): 1.19 ± 0.067
- mitochondrial superoxide (time after LPS: 4 h): 1.33 ± 0.035

Structure (SMILES): Nc1ncnc2c1c(-c1cccc(OCc3ccccc3)c1)cn2C1CC(CN2CCC2)C1 (configuration not stated)
- mitochondrial superoxide (time after LPS: 1 h): 1.36 ± 0.069
- mitochondrial superoxide (time after LPS: 2 h): 1.48 ± 0.037
- mitochondrial superoxide (time after LPS: 4 h): 1.63 ± 0.029

Structure (SMILES): CNC(=O)c1ccc(C)c(-n2c(C)cc(OCc3ccc(F)cc3F)c(Br)c2=O)c1
- mitochondrial superoxide (time after LPS: 1 h): 1.33 ± 0.056
- mitochondrial superoxide (time after LPS: 2 h): 1.48 ± 0.059
- mitochondrial superoxide (time after LPS: 4 h): 1.6 ± 0.016

Structure (SMILES): Nc1nc(Nc2ccc(S(N)(=O)=O)cc2)nn1C(=O)c1c(F)cccc1F
- mitochondrial superoxide (time after LPS: 1 h): 1.15 ± 0.04
- mitochondrial superoxide (time after LPS: 2 h): 1.13 ± 0.027
- mitochondrial superoxide (time after LPS: 4 h): 1.11 ± 0.021

Structure (SMILES): C=CC(=O)Nc1ccc2ncnc(Nc3cccc(Br)c3)c2c1
- mitochondrial superoxide (time after LPS: 1 h): 1.12 ± 0.053
- mitochondrial superoxide (time after LPS: 2 h): 1.29 ± 0.027
- mitochondrial superoxide (time after LPS: 4 h): 1.3 ± 0.061

Structure (SMILES): COc1ncc(-c2ccc3nccc(-c4ccnnc4)c3c2)cc1NS(=O)(=O)c1ccc(F)cc1F
- mitochondrial superoxide (time after LPS: 1 h): 1.28 ± 0.049
- mitochondrial superoxide (time after LPS: 2 h): 1.42 ± 0.033
- mitochondrial superoxide (time after LPS: 4 h): 1.52 ± 0.077

Structure (SMILES): Cc1cc(F)c(Nc2ncnc3cc(OCc4ccccc4)ccc23)cc1O
- mitochondrial superoxide (time after LPS: 1 h): 1.17 ± 0.075
- mitochondrial superoxide (time after LPS: 2 h): 1.11 ± 0.018
- mitochondrial superoxide (time after LPS: 4 h): 1.2 ± 0.016

Structure (SMILES): CCn1c2ccccc2c2cc(Nc3ccnc(NCCCN4CCOCC4)n3)ccc21
- mitochondrial superoxide (time after LPS: 1 h): 1.41 ± 0.063
- mitochondrial superoxide (time after LPS: 2 h): 1.54 ± 0.086
- mitochondrial superoxide (time after LPS: 4 h): 1.67 ± 0.096

Structure (SMILES): N#Cc1ccc2[nH]c(O)c(-c3ccc(CN4CCOCC4)cn3)c2c1
- mitochondrial superoxide (time after LPS: 1 h): 1.08 ± 0.043
- mitochondrial superoxide (time after LPS: 2 h): 1.24 ± 0.097
- mitochondrial superoxide (time after LPS: 4 h): 1.38 ± 0.045
